# Assay results reported in PMC7862700, “An all-to-all approach to the identification of sequence-specific readers for epigenetic DNA modifications on cytosine”.
# What was measured:
# Test in all cases: DAPPL (digital affinity profiling via proximity ligation, sequencing); 10 mM Tris-HCl pH 7.5, 50 mM NaCl, 1 mM DTT, 4% glycerol, room temperature, 30 min; GST-TFs on glutathione beads, 16-mer random dsDNA library, 0.1% formaldehyde crosslink after washing; high values mean tight binding
# [1] = biological target: T1, FLI1 (Homo sapiens, UniProt Q01543 1-452); conditions: protein: recombinant; tags: N-terminal GST; dsDNA, one strand shown
# T1 sequence: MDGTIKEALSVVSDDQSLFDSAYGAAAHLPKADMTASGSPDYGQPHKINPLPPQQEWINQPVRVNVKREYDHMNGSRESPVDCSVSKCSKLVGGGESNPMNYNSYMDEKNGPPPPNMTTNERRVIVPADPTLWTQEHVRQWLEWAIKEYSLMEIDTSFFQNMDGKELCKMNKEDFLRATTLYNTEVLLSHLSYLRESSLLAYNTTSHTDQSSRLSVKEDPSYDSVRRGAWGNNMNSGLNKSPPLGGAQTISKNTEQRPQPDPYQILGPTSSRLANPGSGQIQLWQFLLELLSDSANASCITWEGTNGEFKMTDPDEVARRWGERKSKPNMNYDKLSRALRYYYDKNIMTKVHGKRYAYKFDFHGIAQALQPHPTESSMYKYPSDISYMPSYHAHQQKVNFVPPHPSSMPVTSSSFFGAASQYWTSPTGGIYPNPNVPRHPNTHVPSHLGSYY
# In short: (§1)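 Human transcription factors were made in yeast as GST fusions, captured on glutathione beads and barcoded with DNA. With a tag-only sample included, the pool was incubated with 200 nmole of a random double-stranded 16-mer DNA library in Tris/NaCl/DTT/glycerol buffer at room temperature for 30 min, then crosslinked with 0.1% formaldehyde after washing, ligated by proximity, amplified and sequenced. For binding signal, each hexamer's read frequency for a factor is divided by its frequency for the tag-only sample.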
# [2] = biological target: T2, ELK1 (Homo sapiens, UniProt P19419 1-428); conditions: protein: recombinant; tags: N-terminal GST; dsDNA, one strand shown
# T2 sequence: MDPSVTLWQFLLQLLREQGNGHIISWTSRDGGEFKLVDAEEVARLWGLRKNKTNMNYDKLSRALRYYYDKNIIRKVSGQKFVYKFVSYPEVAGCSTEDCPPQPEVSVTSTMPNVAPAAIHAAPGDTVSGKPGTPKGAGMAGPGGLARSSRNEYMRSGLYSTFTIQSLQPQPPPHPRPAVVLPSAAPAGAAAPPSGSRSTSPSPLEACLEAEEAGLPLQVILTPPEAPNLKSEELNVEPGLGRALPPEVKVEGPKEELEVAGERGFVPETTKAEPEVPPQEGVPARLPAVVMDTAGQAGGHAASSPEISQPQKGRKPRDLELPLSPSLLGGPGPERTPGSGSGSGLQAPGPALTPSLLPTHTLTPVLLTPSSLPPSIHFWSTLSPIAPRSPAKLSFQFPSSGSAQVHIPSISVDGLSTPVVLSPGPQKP
# In short: as §1
# [3] = biological target: T3, GABPA (Homo sapiens, UniProt Q06546 1-454); conditions: protein: recombinant; tags: N-terminal GST; dsDNA, one strand shown
# T3 sequence: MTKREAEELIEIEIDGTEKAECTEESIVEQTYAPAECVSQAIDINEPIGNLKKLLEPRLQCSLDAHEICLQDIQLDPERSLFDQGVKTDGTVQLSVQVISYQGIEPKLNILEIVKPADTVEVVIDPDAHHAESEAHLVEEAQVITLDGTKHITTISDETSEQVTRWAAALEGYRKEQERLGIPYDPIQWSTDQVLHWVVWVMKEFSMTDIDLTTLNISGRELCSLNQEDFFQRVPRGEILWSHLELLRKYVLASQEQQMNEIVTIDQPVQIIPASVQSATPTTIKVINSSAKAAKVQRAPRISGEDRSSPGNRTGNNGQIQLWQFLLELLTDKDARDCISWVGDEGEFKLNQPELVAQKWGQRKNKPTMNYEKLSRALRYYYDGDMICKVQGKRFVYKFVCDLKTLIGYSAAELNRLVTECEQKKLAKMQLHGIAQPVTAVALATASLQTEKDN
# In short: as §1
# [4] = biological target: T4, ERG (Homo sapiens, UniProt P11308 1-479); conditions: protein: recombinant; tags: N-terminal GST; dsDNA, one strand shown
# T4 sequence: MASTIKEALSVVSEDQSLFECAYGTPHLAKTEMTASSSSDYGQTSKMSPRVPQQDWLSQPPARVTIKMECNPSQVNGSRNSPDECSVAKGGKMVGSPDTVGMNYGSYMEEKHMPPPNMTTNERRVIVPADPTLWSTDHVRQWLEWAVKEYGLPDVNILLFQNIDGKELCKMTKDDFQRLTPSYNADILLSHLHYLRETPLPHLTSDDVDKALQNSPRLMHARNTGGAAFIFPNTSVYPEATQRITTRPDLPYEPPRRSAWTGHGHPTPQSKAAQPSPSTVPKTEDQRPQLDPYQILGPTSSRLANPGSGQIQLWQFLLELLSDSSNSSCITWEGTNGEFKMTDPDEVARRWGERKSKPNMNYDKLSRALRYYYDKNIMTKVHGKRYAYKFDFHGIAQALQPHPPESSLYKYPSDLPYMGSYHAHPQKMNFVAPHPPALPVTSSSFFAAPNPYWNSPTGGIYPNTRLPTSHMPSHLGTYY
# In short: as §1
# [5] = biological target: ELF1 (Homo sapiens, UniProt P32519 1-619); conditions: protein: recombinant; tags: N-terminal GST; dsDNA, one strand shown
# Sequence of ELF1 (P32519 whole entry): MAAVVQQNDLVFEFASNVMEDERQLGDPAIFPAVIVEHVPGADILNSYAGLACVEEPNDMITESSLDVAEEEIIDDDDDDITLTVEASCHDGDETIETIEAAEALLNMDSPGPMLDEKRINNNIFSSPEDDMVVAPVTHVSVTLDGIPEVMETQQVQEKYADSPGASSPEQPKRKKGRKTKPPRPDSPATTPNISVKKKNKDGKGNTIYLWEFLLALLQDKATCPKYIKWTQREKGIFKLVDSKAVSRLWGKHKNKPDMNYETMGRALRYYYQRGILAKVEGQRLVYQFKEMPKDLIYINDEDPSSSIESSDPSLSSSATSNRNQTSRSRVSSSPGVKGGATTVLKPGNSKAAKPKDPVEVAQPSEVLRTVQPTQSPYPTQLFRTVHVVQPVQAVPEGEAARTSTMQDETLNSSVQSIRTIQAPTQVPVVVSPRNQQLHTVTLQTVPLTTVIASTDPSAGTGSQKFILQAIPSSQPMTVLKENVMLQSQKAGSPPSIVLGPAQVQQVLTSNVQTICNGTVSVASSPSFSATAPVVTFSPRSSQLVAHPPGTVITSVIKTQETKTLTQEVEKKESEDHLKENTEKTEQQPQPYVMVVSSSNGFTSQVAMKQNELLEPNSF
# In short: as §1
# [6] = biological target: T5, EHF (Homo sapiens, UniProt Q9NZC4 1-300); conditions: protein: recombinant; tags: N-terminal GST; dsDNA, one strand shown
# T5 sequence: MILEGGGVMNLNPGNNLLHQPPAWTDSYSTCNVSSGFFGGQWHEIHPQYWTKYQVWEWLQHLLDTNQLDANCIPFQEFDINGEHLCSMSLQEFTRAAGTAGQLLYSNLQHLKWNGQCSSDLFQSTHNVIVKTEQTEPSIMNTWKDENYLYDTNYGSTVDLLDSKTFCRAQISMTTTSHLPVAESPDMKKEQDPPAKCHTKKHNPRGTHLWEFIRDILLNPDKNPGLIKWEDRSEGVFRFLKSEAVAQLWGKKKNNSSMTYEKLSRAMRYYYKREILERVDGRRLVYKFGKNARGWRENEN
# In short: as §1
# [7] = biological target: SPI1 (Homo sapiens, UniProt P17947 1-270); conditions: protein: recombinant; tags: N-terminal GST; dsDNA, one strand shown
# In short: as §1
# [8] = biological target: SPIB (Homo sapiens, UniProt Q01892 1-262); conditions: protein: recombinant; tags: N-terminal GST; dsDNA, one strand shown
# Sequence of SPIB (Q01892 whole entry): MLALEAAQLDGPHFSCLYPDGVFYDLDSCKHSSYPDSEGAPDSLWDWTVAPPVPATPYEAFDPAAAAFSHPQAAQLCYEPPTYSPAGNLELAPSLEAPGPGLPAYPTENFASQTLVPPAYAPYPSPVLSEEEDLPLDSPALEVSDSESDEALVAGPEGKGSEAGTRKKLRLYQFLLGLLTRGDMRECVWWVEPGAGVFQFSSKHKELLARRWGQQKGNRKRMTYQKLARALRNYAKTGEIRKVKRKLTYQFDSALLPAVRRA
# In short: as §1
# [9] = biological target: T6, ELK3 (Homo sapiens, UniProt P41970 1-407); conditions: protein: recombinant; tags: N-terminal GST; dsDNA, one strand shown
# T6 sequence: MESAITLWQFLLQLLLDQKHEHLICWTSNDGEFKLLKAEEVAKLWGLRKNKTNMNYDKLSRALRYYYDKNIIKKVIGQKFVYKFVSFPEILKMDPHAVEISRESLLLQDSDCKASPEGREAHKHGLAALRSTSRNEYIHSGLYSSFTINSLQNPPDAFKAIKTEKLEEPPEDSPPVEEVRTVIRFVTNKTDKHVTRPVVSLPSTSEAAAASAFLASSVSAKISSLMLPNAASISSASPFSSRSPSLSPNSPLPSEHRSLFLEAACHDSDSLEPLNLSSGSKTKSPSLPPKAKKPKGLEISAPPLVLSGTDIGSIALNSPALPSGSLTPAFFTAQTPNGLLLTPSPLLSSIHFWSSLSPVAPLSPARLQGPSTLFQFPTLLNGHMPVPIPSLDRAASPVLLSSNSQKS
# In short: as §1
# [10] = biological target: T7, FEV (Homo sapiens, UniProt Q99581 1-238); conditions: protein: recombinant; tags: N-terminal GST; dsDNA, one strand shown
# T7 sequence: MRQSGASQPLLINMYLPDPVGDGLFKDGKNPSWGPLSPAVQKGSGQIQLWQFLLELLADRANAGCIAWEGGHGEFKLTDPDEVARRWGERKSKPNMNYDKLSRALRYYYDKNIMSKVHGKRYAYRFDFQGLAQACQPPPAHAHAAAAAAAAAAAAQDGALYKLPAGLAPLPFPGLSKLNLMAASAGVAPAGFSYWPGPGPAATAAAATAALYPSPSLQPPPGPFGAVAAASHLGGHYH
# In short: as §1
# [11] = biological target: ETV5 (Homo sapiens, UniProt P41161 1-510); conditions: protein: recombinant; tags: N-terminal GST; dsDNA, one strand shown
# Sequence of ETV5 (P41161 whole entry): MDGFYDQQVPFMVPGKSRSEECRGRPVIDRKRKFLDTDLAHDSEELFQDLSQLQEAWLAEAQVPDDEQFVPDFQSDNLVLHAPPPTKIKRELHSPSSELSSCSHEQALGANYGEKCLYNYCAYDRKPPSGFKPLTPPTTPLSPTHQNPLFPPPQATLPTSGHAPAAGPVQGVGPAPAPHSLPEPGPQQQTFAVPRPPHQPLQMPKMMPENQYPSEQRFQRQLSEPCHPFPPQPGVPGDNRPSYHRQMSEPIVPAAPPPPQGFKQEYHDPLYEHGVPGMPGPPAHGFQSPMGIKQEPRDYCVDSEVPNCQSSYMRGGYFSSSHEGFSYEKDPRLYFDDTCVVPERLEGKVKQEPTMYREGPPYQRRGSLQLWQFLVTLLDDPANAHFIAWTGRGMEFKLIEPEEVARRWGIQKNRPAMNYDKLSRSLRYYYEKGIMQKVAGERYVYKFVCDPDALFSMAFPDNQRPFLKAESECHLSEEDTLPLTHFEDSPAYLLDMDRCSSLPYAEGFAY
# In short: as §1
# [12] = biological target: HSF1 (Homo sapiens, UniProt Q00613 1-529); conditions: protein: recombinant; tags: N-terminal GST; chain copies: 3; dsDNA, one strand shown
# Sequence of HSF1 (Q00613 whole entry): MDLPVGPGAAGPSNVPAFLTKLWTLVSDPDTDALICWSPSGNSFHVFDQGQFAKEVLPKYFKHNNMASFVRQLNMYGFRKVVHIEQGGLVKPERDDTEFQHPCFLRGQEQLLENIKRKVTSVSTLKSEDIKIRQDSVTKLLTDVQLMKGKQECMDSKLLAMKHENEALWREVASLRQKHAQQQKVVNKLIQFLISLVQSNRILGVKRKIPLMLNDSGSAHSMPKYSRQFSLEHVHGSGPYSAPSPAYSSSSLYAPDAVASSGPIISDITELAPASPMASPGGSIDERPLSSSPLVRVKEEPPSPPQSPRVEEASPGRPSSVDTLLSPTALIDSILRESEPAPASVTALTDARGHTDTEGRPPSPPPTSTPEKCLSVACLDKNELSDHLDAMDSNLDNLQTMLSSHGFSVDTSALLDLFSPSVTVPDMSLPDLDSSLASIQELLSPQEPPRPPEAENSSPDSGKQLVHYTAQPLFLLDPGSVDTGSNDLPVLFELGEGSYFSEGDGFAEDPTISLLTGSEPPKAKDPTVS
# In short: as §1
# [13] = biological target: T8, SPIC (Homo sapiens, UniProt Q8N5J4 1-248); conditions: protein: recombinant; tags: N-terminal GST; dsDNA, one strand shown
# T8 sequence: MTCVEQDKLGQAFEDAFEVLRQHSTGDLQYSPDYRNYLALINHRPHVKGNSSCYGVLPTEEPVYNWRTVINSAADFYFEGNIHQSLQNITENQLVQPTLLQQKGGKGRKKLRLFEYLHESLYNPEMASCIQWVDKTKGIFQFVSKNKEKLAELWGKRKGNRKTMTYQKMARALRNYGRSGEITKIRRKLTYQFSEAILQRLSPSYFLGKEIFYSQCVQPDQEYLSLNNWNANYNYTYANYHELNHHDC
# In short: as §1
# [14] = biological target: ELF4 (Homo sapiens, UniProt Q99607 1-663); conditions: protein: recombinant; tags: N-terminal GST; dsDNA, one strand shown
# Sequence of ELF4 (Q99607 whole entry): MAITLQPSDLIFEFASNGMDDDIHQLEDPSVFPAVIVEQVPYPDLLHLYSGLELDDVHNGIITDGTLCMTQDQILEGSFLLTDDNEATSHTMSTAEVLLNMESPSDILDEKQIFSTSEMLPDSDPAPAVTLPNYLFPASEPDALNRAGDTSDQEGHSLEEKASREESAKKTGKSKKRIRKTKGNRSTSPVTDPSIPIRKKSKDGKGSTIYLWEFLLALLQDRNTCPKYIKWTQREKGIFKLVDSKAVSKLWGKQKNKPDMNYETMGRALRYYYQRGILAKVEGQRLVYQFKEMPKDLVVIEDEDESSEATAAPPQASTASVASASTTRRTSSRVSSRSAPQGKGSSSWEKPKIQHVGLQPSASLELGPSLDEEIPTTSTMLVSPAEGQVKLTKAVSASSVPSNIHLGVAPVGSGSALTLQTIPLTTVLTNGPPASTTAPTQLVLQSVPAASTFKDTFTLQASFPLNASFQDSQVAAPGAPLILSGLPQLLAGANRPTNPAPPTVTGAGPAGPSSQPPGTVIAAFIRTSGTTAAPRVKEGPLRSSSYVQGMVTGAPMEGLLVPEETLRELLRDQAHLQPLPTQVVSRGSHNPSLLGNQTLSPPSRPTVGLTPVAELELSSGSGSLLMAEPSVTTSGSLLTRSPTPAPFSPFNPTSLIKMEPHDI
# In short: as §1
# [15] = biological target: T9, ELK4 (Homo sapiens, UniProt P28324-2 1-405); conditions: protein: recombinant; tags: N-terminal GST; dsDNA, one strand shown
# T9 sequence: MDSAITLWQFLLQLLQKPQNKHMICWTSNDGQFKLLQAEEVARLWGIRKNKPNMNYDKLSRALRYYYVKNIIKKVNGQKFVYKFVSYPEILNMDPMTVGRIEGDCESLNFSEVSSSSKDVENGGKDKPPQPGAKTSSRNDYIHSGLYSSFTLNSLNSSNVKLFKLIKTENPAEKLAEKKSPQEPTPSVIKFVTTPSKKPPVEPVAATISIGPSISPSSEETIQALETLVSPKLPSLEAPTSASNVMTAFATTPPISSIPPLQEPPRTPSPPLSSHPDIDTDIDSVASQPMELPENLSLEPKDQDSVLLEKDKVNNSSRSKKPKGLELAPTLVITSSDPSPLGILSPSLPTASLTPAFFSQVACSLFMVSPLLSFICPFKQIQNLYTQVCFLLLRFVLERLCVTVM
# In short: as §1
# [16] = biological target: T10, ETV2 (Homo sapiens, UniProt O00321 1-342); conditions: protein: recombinant; tags: N-terminal GST; dsDNA, one strand shown
# T10 sequence: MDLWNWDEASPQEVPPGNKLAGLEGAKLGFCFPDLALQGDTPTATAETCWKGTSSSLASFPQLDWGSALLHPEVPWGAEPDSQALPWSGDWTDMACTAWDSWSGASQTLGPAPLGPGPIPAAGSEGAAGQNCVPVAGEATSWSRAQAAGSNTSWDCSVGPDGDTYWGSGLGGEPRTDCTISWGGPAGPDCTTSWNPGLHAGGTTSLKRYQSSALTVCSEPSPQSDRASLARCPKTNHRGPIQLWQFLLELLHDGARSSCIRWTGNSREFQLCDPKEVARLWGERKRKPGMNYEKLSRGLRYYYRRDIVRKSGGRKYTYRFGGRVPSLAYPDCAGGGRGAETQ
# In short: as §1
# [17] = biological target: T11, ELF3 (Homo sapiens, UniProt P78545 1-371); conditions: protein: recombinant; tags: N-terminal GST; dsDNA, one strand shown
# T11 sequence: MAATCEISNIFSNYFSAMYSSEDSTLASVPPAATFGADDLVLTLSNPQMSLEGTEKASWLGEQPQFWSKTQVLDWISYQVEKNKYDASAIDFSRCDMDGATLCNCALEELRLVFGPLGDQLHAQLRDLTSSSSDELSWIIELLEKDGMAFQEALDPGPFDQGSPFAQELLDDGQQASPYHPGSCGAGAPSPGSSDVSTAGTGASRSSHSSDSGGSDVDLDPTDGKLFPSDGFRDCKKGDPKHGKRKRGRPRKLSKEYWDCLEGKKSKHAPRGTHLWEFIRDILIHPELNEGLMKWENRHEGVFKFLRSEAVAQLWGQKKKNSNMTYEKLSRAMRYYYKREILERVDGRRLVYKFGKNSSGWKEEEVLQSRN
# In short: as §1
# [18] = biological target: CRX (Homo sapiens, UniProt O43186 1-299); conditions: protein: recombinant; tags: N-terminal GST; dsDNA, one strand shown
# Sequence of CRX (O43186 whole entry): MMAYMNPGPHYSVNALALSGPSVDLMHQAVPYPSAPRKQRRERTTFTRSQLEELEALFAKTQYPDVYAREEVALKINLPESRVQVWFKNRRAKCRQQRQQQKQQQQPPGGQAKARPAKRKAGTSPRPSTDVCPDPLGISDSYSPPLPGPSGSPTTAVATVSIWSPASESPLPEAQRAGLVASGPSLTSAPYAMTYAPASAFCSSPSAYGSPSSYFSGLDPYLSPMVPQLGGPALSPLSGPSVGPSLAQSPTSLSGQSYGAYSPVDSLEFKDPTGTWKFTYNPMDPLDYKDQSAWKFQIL
# In short: as §1
# [19] = biological target: ETV1 (Homo sapiens, UniProt P50549 1-477); conditions: protein: recombinant; tags: N-terminal GST; dsDNA, one strand shown
# Sequence of ETV1 (P50549 whole entry): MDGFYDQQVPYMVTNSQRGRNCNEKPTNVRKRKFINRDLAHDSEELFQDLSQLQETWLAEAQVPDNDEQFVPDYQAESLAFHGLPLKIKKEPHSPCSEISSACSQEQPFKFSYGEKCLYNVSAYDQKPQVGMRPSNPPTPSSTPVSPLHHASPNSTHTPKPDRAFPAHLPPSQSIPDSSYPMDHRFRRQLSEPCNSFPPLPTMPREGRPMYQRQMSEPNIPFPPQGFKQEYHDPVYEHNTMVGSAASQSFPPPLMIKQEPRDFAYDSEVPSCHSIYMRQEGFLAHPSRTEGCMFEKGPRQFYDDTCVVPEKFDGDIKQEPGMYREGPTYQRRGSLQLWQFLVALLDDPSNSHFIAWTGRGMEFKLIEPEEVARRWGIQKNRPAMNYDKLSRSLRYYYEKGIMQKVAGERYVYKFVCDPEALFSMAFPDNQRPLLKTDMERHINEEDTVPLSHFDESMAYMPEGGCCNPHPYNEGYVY
# In short: as §1
sequence,measurement,setting,value
TAGATG,binding signal,[1],"1.28 fold enrichment (6-mer frequency, TF over GST control)"
same,binding signal,[2],"1.29 fold enrichment (6-mer frequency, TF over GST control)"
same,binding signal,[3],"1.27 fold enrichment (6-mer frequency, TF over GST control)"
same,binding signal,[4],"1.27 fold enrichment (6-mer frequency, TF over GST control)"
same,binding signal,[5],"1.29 fold enrichment (6-mer frequency, TF over GST control)"
same,binding signal,[6],"1.26 fold enrichment (6-mer frequency, TF over GST control)"
same,binding signal,[7],"1.3 fold enrichment (6-mer frequency, TF over GST control)"
same,binding signal,[8],"1.24 fold enrichment (6-mer frequency, TF over GST control)"
same,binding signal,[9],"1.31 fold enrichment (6-mer frequency, TF over GST control)"
same,binding signal,[10],"1.22 fold enrichment (6-mer frequency, TF over GST control)"
same,binding signal,[11],"1.22 fold enrichment (6-mer frequency, TF over GST control)"
same,binding signal,[12],"1.66 fold enrichment (6-mer frequency, TF over GST control)"
same,binding signal,[13],"1.57 fold enrichment (6-mer frequency, TF over GST control)"
same,binding signal,[14],"1.18 fold enrichment (6-mer frequency, TF over GST control)"
same,binding signal,[15],"1.3 fold enrichment (6-mer frequency, TF over GST control)"
same,binding signal,[16],"1.37 fold enrichment (6-mer frequency, TF over GST control)"
same,binding signal,[17],"1.32 fold enrichment (6-mer frequency, TF over GST control)"
same,binding signal,[18],"1.52 fold enrichment (6-mer frequency, TF over GST control)"
same,binding signal,[19],"1.15 fold enrichment (6-mer frequency, TF over GST control)"
